In PubChem BioAssay (NCATS) one finds Potency and outcome data, which are given here for one molecule.

Experiment [1] deals with Cytochrome P450 1A2 (Homo sapiens) (UniProt P05177). Description: p450-cyp1a2 (AID 410; calls by dose curve; further: potency means the concentration at half of the fitted maximal effect). The gist of the method:
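Read-out is luminescence from luciferin produced by CYP1A2 demethylation of Luciferin-ME (100uM, at Km). Detection reagent stopped the 60 min NADPH-dependent reaction; signals were normalized to 57 uM furafylline.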

In experiment [2] the target is Glucocorticoid receptor (Homo sapiens) (UniProt P04150). Kind of experiment: GR-GFP Redistribution (AID 450;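 active means compounds whose dose series gives a full or clear partial fitted curve of increased nuclear translocation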; further: potency means the concentration at half of the fitted maximal effect). The settings on record: U2OS GR-GFP nuclear translocation, laser cytometry, 2 h.
Sequence of Glucocorticoid receptor (Homo sapiens) (P04150 whole entry, looked up): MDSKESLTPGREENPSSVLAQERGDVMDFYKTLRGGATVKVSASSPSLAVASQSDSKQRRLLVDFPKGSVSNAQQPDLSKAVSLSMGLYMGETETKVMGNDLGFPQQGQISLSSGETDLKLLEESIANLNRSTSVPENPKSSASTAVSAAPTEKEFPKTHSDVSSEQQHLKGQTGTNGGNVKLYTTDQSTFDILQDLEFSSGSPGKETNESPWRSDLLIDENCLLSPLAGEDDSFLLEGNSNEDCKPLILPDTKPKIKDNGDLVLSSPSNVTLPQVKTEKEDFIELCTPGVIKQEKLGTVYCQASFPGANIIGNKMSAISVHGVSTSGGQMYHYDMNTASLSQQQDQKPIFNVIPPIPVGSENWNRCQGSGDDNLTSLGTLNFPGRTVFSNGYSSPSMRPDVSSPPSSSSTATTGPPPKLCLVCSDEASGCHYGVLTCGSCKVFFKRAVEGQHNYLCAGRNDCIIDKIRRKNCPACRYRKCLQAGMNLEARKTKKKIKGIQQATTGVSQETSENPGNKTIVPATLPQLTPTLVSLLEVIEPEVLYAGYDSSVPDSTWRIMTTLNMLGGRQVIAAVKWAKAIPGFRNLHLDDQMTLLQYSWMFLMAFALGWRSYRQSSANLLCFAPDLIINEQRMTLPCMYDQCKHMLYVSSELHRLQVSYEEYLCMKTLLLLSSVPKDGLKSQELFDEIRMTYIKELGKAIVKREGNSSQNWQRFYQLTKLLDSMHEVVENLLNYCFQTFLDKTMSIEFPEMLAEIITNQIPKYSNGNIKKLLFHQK
Experiment [3] has the same target. Kind of experiment: GR-EFC Redistribution (AID 451; calls by dose curve; further: potency means the concentration at half of the fitted maximal effect). The settings on record: CHO-K1 GR-EFC translocation, beta-gal luminescence, 2 h. The gist of the method:
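CHO-K1 cells expressing nuclear EA and GR-ED fragments of b-gal; compounds titrated up to 46 uM final, 2 h at 37 C. GR nuclear translocation read as complemented b-gal luminescence after 1 h RT detection.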

Experiment [4] concerns the target Mitogen-activated protein kinase 10 (Mus musculus) (UniProt Q61831). Description: JNK3 AlphaScreen Assay (AID 530; active means well fitted curve in either direction with a large enough effect, not every such curve was filed as active;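 further: kinase came from lysate of stimulated human HepG2 cells; signal reports phosphorylation of biotinylated GST-cJun 1-79 at Ser73 with 10 µM ATP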). The procedure, abridged:
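HepG2 lysate (IL-1b/TNFa pre-activated) + biotin-GST-cJun 1-79 + anti-pSer73 cJun; cpd titration, 15 min RT; ATP 10 uM start; Tris pH 7.6, MgCl2, DTT, vanadate; beads in EDTA buffer; AlphaScreen.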
On the technique in general: Alpha assays give light when donor and acceptor beads are brought close together.

Experiment [5] has as its target Guanine nucleotide-binding protein G(i) subunit alpha-1 (Homo sapiens) (UniProt P63096). Description: qHTS Assay for Inhibitors of RGS12 GoLoco Motif Activity (Green Fluorophore) (AID 879).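 Further: negative values mean loss of peptide binding seen as reduced polarization.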 The gist of the method:
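A drop in FITC polarization marked displacement of the FITC-tagged RGS12 GoLoco peptide (10 nM) from Gαi1 (50 nM). Compounds were incubated 10 min at room temperature in Tris pH 7.5 buffer containing 150 mM NaCl, 0.1 mM GDP and 0.05% NP40; unlabeled peptide titration served as control.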
(In general: Quantitative high-throughput screening tests each substance at several concentrations.)

A short description of experiment [6]: qHTS Assay for Identification of Small Molecule Agonists for Thrombopoietin (TPO) Signaling Pathway (AID 917). The gist of the method:
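Cell-based luciferase reporter screen. Mouse Ba/F3 line stably expressing human TPO receptor; IL-3 removed overnight before plating. Co-treatment with compound and EC50 TPO (26 pM), 24 hrs at 37 C, then luminescence.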

Experiment [7] addresses Muscarinic acetylcholine receptor M1 (Rattus norvegicus) (UniProt P08482). Kind of experiment: qHTS Assay for Antagonists of Acetylcholine Muscarinic M1 Receptor: Measurement of IP-One Response (AID 944). Further: nearly all actives have a fitted effect of over 75% in size. The gist of the method: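 Antagonism was measured as loss of carbachol-driven (EC80) IP1 accumulation in CHO cells carrying rat M1, using a homogeneous IP-One TR-FRET kit read at 620 and 665 nm.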

Experiment [8] addresses Pyruvate kinase (Leishmania mexicana) (UniProt Q27686). Description: qHTS Validation Assay for Inhibitors of Leishmania Mexicana Pyruvate Kinase (AID 945). The gist of the method:
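Pyruvate kinase activity of E451W LmPYK (0.2 nM) was followed as ATP output after 1 h at room temperature with 0.5 mM PEP and 0.1 mM ADP, detected by PKLight luminescence.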

Experiment [9] deals with Pyruvate kinase PKM (Homo sapiens) (UniProt P14618). Kind of experiment: qHTS Assay for Activators of Human Muscle Pyruvate Kinase (AID 954; active means well fitted curve in the direction sought with a large enough effect, not every such curve was filed as active). The gist of the method: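 A coupled luminescent readout tracked ATP made from ADP by purified PKM2. Final conditions included 0.1 nM enzyme, PEP and ADP at 0.5 and 0.1 mM, pH 7.2 imidazole buffer with BSA, and a one-hour room-temperature reaction.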

In experiment [10] the target is Alpha-galactosidase A (Homo sapiens) (UniProt P06280). Kind of experiment: Counterscreen for Glucocerebrosidase Inhibitors: qHTS Assay for Human alpha-Galactosidase at pH 4.5 (AID 992). The gist of the method: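 Citrate buffer pH 4.5, Tween-20 0.005%. Enzyme 2 nM, substrate 80 uM, 20 min RT. Stop pH 10. Fluorescence Ex 365/Em 440. AC50 by Hill fit.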
For orientation: Counterscreens check selectivity or assay interference.

Experiment [11] has as its target alpha-glucosidase (Oryza sativa, rice) (UniProt Q653V4). Description: Counterscreen for Glucocerebrosidase Inhibitors: qHTS Assay for Rice alpha-Glucosidase at pH 5.0 (AID 997). The procedure, abridged: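 Endpoint fluorogenic assay at pH 5.0: compounds (0.7 nM to 77 uM) titrated against 4 nM rice enzyme and 400 uM 4-MU-alpha-glucoside for 20 min at room temperature; NaOH/glycine stop, read ex 365/em 440 nm, Hill-fitted AC50.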

Experiment [12] can be described thus: Cytometric Cell-Based qHTS for Inhibitors of the mTORC1 Signaling Pathway in MEF (Tsc2-/-, p53-/-) Cells (AID 2660).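 Further: Tsc2 and p53 null MEFs carrying empty vector with compound for 24 h; percent of cells above a phospho-rpS6 to PI ratio cutoff in each well.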 The procedure, abridged: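 Readout: Alexa-488 phospho-rpS6 (Ser235/236) intensity divided by PI intensity, thresholded against 7.5 nM rapamycin wells and reported as % positive cells. PI cell count served as the viability measure. Compound exposure was 24 hrs at 37 degree Celsius.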

Experiment [13] in a line: High Content Imaging Cell-Based qHTS for Inhibitors of the mTORC1 Signaling Pathway in MEF (Tsc2-/-, p53-/-) Cells (AID 2666).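 Further: percent of cells scored positive for phospho-rpS6 Ser235/236 immunostaining by imaging.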 The settings on record: at 38.3 µM (top of the series). The procedure, abridged: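 MEF Tsc2-/- p53-/- (empty vector), DMEM/10% FBS; cpd 24 h 37 °C; PFA fix, Alexa-488 p-rpS6 S235/236 Ab, Hoechst; imaged; rapamycin-defined inhibition; % positive cells/well.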

The nature of experiment [14]: High Content Imaging Cell-Based qHTS for Inhibitors of the mTORC1 Signaling Pathway in MEF Cells (AID 2667).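 Further: Tsc2-/- p53-/- MEFs stably re-expressing wild-type Tsc2 exposed 24 h.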 The procedure, abridged:
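Read-out is the share of phospho-rpS6-positive cells per well, from Hoechst-normalized Alexa-488 Ser235/236 staining imaged on IN Cell. Cells: WT Tsc2-expressing Tsc2-/-, p53-/- MEFs exposed to compound for 24 hrs.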

The nature of experiment [15]: Cytometry Cell-Based qHTS for Inhibitors of the mTORC1 Signaling Pathway in MEF cells (AID 2668).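 Further: Tsc2-/- p53-/- mouse embryonic fibroblasts stably re-expressing wild-type Tsc2; percent cells positive for phospho-rpS6 Ser235/236 relative to propidium iodide stain.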 The procedure, abridged: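 Tsc2-/-, p53-/- MEFs re-expressing WT Tsc2; cpd 24 hrs, 37 degree Celsius; PFA fix, Alexa-488 p-rpS6 (Ser235/236) Ab 2 hrs RT, PI counterstain; Acumen 488nm scan; p-S6/PI ratio → % positive cells; PI count = viability.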
Experiment [16] concerns the target Ubiquitin carboxyl-terminal hydrolase 2 (Homo sapiens) (UniProt O75604). Kind of experiment: qHTS Validation Assay for Inhibitors of Ubiquitin-specific Protease USP2a Using CHOP2 as the Reporter (AID 463106). The gist of the method: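 Fluorescence read-out at Ex 485nm/Em 531nm after 60min RT, following addition of 25nM Ub-CHOP2 plus 25nM reporter substrate to USP2 core (10nM) pretreated 30min with compound. Data normalized to NEM full inhibition; concentration-response curves fitted.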

The target of experiment [17] is DNA polymerase III PolC-type (Bacillus subtilis (strain 168)) (UniProt P13267). Kind of experiment: qHTS Validation Assay for the Inhibitors of DNA Replication in Gram-Positive Bacteria (AID 485295).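 Further: reconstituted holoenzyme with PolC plus beta clamp SSB and primase; PicoGreen fluorescence of double-stranded DNA made on primed circular M13 template.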 The procedure, abridged: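 First, compound is mixed with the reconstituted replication complex and held at room temperature. Next, circular single-stranded M13Gori with nucleotides starts synthesis. Finally, PicoGreen in EDTA halts the reaction and stains double-stranded product for fluorescence reading.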
Sequence of DNA polymerase III PolC-type (Bacillus subtilis (strain 168)) (P13267 whole entry, looked up): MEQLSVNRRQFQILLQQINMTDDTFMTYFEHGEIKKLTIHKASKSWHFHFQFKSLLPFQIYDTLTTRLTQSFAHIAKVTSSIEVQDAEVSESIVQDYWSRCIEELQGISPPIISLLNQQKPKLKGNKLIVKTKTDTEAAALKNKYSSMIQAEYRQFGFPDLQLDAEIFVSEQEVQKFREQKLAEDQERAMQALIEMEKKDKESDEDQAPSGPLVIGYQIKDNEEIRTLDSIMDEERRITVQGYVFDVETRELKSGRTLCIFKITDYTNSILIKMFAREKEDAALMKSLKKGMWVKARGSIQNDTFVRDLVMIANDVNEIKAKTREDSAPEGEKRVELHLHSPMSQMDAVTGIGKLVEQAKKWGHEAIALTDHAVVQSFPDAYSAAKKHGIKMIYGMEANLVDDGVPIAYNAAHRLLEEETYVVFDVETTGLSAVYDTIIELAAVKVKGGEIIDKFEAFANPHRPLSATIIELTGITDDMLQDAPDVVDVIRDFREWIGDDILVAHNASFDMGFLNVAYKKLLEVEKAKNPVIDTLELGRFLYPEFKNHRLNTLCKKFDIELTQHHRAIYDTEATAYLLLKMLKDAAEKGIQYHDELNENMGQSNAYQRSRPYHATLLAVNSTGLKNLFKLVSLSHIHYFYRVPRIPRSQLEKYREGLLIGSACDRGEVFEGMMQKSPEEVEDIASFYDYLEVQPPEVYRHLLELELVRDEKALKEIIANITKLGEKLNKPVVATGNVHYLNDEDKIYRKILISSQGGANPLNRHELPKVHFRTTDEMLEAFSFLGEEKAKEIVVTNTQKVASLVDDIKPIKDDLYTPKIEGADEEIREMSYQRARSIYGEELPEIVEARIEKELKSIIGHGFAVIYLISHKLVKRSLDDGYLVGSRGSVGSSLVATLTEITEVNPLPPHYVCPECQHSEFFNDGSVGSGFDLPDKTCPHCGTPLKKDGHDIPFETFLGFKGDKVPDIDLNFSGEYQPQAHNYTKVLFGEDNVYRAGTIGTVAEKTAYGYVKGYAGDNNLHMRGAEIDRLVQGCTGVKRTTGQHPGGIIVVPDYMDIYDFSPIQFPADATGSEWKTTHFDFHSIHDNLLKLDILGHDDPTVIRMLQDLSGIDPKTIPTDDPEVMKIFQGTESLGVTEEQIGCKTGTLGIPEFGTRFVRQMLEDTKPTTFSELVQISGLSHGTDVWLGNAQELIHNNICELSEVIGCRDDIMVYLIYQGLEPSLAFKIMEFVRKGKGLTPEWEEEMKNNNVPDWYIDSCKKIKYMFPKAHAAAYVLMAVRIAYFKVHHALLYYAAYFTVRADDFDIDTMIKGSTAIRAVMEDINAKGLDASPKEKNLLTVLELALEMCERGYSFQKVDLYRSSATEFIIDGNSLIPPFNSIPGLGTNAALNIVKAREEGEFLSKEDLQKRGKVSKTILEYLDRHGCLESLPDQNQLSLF

Experiment [18] has as its target Tumor susceptibility gene 101 protein (Homo sapiens) (UniProt Q99816). Kind of experiment: qHTS Validation Assay for Iinhibitors of HIV-1 Budding by Blocking the Interaction of PTAP/TSG101 (AID 485342; calls by dose curve). The procedure, abridged:
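Binding of a FITC-tagged PTAP-motif peptide (50 nM) to the Tsg101 binding domain (10 uM) is monitored by fluorescence polarization. Compounds are pin-delivered before peptide addition, and incubation runs 20 min at room temperature.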

For experiment [19], the target named is Beta-2 adrenergic receptor (Homo sapiens) (UniProt P07550). Description: qHTS validation assay of beta-arrestin-biased ligands of beta2-adrenergic receptor (AID 485366). The gist of the method: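 Agonist activity is measured as luciferase luminescence downstream of beta-arrestin recruitment to recombinant beta2-AR in Tango cells. Exposure lasts 18 hr at 37 degrees C, and curves are categorized by r2, response size and activity.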
Sequence of Beta-2 adrenergic receptor (Homo sapiens) (P07550 whole entry, looked up): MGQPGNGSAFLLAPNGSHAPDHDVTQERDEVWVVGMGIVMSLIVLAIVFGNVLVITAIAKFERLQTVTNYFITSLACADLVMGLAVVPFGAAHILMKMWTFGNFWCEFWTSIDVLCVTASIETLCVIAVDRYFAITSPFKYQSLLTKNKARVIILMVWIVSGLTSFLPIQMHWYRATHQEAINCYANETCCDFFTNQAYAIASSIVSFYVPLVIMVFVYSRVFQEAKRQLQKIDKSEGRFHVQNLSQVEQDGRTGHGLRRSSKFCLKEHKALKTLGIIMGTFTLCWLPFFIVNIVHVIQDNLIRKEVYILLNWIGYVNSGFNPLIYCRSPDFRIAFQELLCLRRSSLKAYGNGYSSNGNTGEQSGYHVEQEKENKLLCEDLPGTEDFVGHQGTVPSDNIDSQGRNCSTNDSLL

Values without a mark were called inactive. Inconclusive results are not listed. Calls of active or inactive are those of the source. Unless noted, the call rests on the fitted dose curve; in most records, active means well fitted curve in the direction sought with a large enough effect; inconclusive means small, poorly fitted or top-dose-only effect, or another doubt; inactive means no such curve, though single readings can be large; an effect the other way counts as inactive or inconclusive.

Sequence of Cytochrome P450 1A2 (Homo sapiens) (P05177 whole entry, looked up): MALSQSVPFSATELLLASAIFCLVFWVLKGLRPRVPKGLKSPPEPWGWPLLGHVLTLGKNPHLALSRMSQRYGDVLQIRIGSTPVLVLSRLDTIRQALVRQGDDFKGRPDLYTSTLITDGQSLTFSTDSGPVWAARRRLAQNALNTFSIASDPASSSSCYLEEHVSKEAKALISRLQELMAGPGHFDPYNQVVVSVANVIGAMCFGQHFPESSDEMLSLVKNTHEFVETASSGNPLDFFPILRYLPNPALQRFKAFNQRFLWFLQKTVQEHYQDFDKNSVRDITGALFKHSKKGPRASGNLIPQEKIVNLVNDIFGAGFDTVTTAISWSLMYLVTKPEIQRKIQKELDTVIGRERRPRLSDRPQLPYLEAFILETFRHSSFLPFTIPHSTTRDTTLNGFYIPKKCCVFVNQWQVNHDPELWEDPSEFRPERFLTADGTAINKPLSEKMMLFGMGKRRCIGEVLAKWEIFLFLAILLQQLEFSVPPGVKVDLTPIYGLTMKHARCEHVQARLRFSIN
Sequence of Muscarinic acetylcholine receptor M1 (Rattus norvegicus) (P08482 whole entry, looked up): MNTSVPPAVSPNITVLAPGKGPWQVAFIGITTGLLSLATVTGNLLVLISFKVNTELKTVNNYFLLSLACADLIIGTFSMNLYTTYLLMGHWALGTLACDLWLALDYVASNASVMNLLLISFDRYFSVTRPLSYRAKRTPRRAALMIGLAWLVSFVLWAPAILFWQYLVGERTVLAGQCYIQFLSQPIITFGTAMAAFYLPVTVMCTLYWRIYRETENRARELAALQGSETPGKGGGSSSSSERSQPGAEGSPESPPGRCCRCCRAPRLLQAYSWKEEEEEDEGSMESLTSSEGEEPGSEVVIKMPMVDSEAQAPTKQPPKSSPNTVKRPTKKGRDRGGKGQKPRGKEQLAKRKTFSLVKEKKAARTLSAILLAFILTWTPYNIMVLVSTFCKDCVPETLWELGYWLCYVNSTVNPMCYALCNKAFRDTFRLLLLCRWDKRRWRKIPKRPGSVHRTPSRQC
Sequence of Tumor susceptibility gene 101 protein (Homo sapiens) (Q99816 whole entry, looked up, the tested form may be a part): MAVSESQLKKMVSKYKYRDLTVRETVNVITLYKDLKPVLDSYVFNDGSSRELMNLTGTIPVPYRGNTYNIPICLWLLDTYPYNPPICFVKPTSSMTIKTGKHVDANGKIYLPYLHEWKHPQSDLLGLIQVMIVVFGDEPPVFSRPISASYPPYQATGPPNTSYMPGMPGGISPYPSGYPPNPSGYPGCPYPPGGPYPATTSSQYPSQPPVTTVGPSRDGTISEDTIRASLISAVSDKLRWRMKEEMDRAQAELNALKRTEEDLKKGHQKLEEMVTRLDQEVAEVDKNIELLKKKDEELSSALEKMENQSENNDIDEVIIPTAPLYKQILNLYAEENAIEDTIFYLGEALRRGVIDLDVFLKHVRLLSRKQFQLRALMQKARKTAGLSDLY
Sequence of Pyruvate kinase (Leishmania mexicana) (Q27686 2-499 E452W): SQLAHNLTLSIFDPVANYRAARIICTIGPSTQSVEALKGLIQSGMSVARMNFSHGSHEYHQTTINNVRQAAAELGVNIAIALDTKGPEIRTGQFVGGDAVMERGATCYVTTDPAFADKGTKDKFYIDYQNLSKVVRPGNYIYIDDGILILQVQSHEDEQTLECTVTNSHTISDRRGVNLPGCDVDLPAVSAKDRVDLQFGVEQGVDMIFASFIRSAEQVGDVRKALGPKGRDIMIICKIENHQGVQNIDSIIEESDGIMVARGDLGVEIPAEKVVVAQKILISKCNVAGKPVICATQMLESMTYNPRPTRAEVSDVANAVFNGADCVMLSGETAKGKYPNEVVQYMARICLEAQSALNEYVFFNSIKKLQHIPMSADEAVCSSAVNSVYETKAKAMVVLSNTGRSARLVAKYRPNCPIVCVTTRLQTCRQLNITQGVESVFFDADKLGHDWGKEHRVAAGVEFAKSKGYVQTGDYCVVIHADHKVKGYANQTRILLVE
Sequence of Guanine nucleotide-binding protein G(i) subunit alpha-1 (Homo sapiens) (P63096 whole entry, looked up): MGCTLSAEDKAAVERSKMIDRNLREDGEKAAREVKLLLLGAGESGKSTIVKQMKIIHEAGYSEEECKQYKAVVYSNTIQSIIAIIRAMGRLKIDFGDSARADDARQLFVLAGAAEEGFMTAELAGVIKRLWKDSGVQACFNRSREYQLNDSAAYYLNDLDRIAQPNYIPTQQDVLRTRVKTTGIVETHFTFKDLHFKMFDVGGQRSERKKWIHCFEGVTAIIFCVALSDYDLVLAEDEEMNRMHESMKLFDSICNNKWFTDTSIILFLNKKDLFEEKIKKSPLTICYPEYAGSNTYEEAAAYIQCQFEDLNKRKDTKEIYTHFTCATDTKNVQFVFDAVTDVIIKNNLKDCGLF

Take `CC[C@@H](CO)Nc1nc(NCc2ccccc2)c2ncn(C(C)C)c2n1`: the Potency is 12.6 µM (active) in experiment [1], > 46 µM in [2] and > 46 µM in [3]. Besides, the Potency entry in [4], in [7] and in experiment [11] was “inactive” in each case. For the same molecule, the molecule was called inactive in experiment [5], in [6], in [8], in [9], in experiment [10] and in [12]. Further, the outcome in experiment [13], in experiment [14], in experiment [15], in experiment [16], in experiment [17] and in [18] was inactive. In addition, the result in experiment [19] was inactive.
